Hit rate of the full screen: of about 1,800 compounds, about 710 (39%) were called active. Roughly 28% stayed inconclusive and do not appear here.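 The calls were made as follows: active = luciferase signal rise whose fitted curve crosses a set activity limit at or below the top valid tested dose; inconclusive = flat fit with 30 to 70% rise, or poor fit; inactive = signal falling, flat within 30%, or crossing above top dose.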 The list is a sample of the results. Results with a measured potency or affinity are listed apart.
Assay: luciferase activators in glycosylation-insensitive reporter cells, dose response, counter-screen for N-linked glycosylation inhibitor project, D54 LucT cells, luminescence, cherry pick (AID 624404);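 also: 0% = median neutral control signal and 100% = twice that signal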
Settings: D54 LucT luciferase reporter counterscreen, 24 h; series mostly up to 19.5 µM; activity increase (luciferase signal): at the top concentration

SMILES	activity increase (luciferase signal)
CCOC(=O)c1[nH]c2ccc(F)cc2c1NC(=O)C(C)N1CCc2cc(OC)c(OC)cc2C1 (configuration not stated)	17.3% (inactive)
CCN(CC)c1ccc(NC(=O)CC2Oc3ccccc3NC2=O)c(C)c1 (configuration not stated)	13.1% (inactive)
COc1ccc(C2C3=C(COC3=O)Oc3cc4c(cc32)OCO4)cc1OC (configuration not stated)	39.7% (inactive)
Cc1ccc(C)c(NC(=O)Cn2nnc(C(=O)NCc3ccco3)c2N)c1	50% (inactive)
COc1cc(NC(=O)NCc2ccco2)ccc1-c1ccc(NC(=O)NCc2ccco2)cc1OC	-17.9% (inactive)
C=CCOc1ccccc1C(=O)/C=C1/C(=O)Nc2ccccc21	39.7% (inactive)
c1cnc2nc3c4ccccc4c4ccccc4c3nc2c1	14% (inactive)
Cc1ccc(C(C)C)c(OCc2nnc(SCC(=O)Nc3ncc(C)s3)n2C)c1	-52.9% (inactive)
Cc1cc(C)c(NC(=O)CSc2nc(COc3ccccc3)nc3ccccc23)c(C)c1	27.5% (inactive)
CCn1c(SCC(=O)Nc2ccc(C(C)=O)cc2)nc2c([nH]c3ccccc32)c1=O	-9.93% (inactive)
COc1ccc(-c2nnc(SCC(=O)Nc3ncc(C)s3)n2-c2ccccc2)cc1OC	-24.2% (inactive)
COc1ccc2c(c1)c1ccc3c(c1n2C)C(=O)C=CC3=O	7.43% (inactive)
CC1(C(=O)NCc2ccc(F)c(F)c2)Cc2c(-c3ccc4c(c3)OCO4)ccnc2O1 (configuration not stated)	17.7% (inactive)
O=C(N/N=C/c1cccc(Br)c1)c1ccc(N2CCCC2=O)cc1	60.1% (inactive)
CC(=O)/C=C/c1ccccc1Oc1c(F)c(F)nc(F)c1F	-19.5% (inactive)
CC(=O)N1c2ccccc2C(=O)C1N(C)c1ccc(C)cc1 (configuration not stated)	11.4% (inactive)
COc1ccc(CCn2c(=N)c(C(=O)NCC3CCCO3)cc3c(=O)n4cccc(C)c4nc32)cc1 (configuration not stated)	-27.9% (inactive)
COc1ccc(CCn2c(=N)c(C(=O)NCCN3CCOCC3)cc3c(=O)n4cccc(C)c4nc32)cc1OC	8.4% (inactive)
COc1ccc(NC(=O)COC(=O)/C=C/C(=O)OCC(=O)Nc2ccc(OC)c(Cl)c2)cc1Cl	0.926% (inactive)
Cn1cnc([N+](=O)[O-])c1S(=O)(=O)Oc1ccccc1	16.6% (inactive)
CCOc1ccc(Nc2c3ccccc3nc3ccccc23)cc1	-45.8% (inactive)
CCOc1ccc(Nc2nnc(SCc3nc4ccccc4c(=O)[nH]3)s2)cc1	4.11% (inactive)
CCN1/C(=C/c2sc(-c3ccccc3C)c[n+]2C)Sc2ccccc21	-54.8% (inactive)
O=C(CC1Sc2ccccc2NC1=O)NNc1cccc(Cl)c1Cl (configuration not stated)	43.9% (inactive)
O=C(Cc1ccc(Cl)cc1)Nc1ccccc1N1CCN(C(=O)c2ccccc2)CC1	309% (inactive)
CCOC(=O)c1c(NC(C)=O)sc2c1CCC(C=O)=C2Sc1ccccc1	-5.28% (inactive)

SMILES	activity increase (luciferase signal)
CCOC(=O)c1c(NC(=O)CCl)sc(C(=O)N(CC)CC)c1C	-4.47% (inactive)
CNC(=O)COC(=O)c1ccccc1C(=O)c1ccc(Cl)c([N+](=O)[O-])c1	-9.98% (inactive)
COc1ccc([N+](=O)[O-])cc1NC(=O)CCN1CCN(CCO)CC1	29.9% (inactive)
CCOC(=O)c1ccc(-n2cccc2/C=C2\NC(=O)NC2=O)cc1	-16.1% (inactive)
CCc1ccc(Oc2coc3cc(OCC(=O)Nc4cc(C)ccc4C)ccc3c2=O)cc1	1.63% (inactive)
COc1cc(C2=NOC(C(=O)NCc3ccc(F)cc3)C2)cc(OC)c1OC (configuration not stated)	3.85% (inactive)
CN(C)S(=O)(=O)c1ccc(N2CCCC2)c(C(=O)Nc2nccs2)c1	32.4% (inactive)
COc1cc(Nc2c3c(nc4ccccc24)CCC3)cc(OC)c1OC	41.2% (inactive)
CCOC(=O)c1[nH]c(C)c(C(=O)OCC(=O)NC(C)c2ccc(F)cc2)c1C (configuration not stated)	3.88% (inactive)
CCOC(=O)c1[nH]c(COC(=O)CCOc2ccccc2OC)c(C(=O)OCC)c1C	16% (inactive)
CCOC(=O)c1nnc(-c2ccc(C)cc2)nc1Sc1ccccc1Cl	-0.161% (inactive)
Cc1cc2c(=Cc3ccc(N(C)C)cc3)c3ccccc3n2[n+]1C	2.56% (inactive)
COc1cc(-c2nc3ccc(N4CCN(C)CC4)cc3[nH]2)cc(OC)c1OC	3.45% (inactive)
COc1ccc2c(-c3cc4ccc(OCc5ccc(F)cc5)cc4oc3=O)cc(=O)oc2c1	-17.7% (inactive)
CC1Cc2ccccc2N1C(=O)CSc1nn2c(=O)c(C(C)(C)C)nnc2s1 (configuration not stated)	21.3% (inactive)
C#CC(=O)CC1(CN(Cc2ccccc2)C(=O)OC(C)(C)C)CCCCC1	38.3% (inactive)
COc1ccc(Cl)cc1NC(=O)CN(C)CC(=O)Nc1cc(OC)c(OC)c(OC)c1	-4.41% (inactive)
CCC12CCC3c4ccc(O)cc4CCC3C1CC(O)C2O (configuration not stated)	42.4% (inactive)
O=C(c1cccc([N+](=O)[O-])c1)N1CCN(c2cccc(Cl)c2)CC1	1.66% (inactive)
c1ccc(-c2n[nH]c(-c3ccccc3)c2-c2nc3ccccc3[nH]2)cc1	-18.4% (inactive)
c1ccc(-n2nnnc2-c2cccc3ccccc23)cc1	43.7% (inactive)
COc1ccc(NC(=O)CSc2c3c(nc4ccccc24)CCCC3)c(OC)c1	-48.4% (inactive)
CN(C)c1ccc(-c2ccnc3c2CC(C)(C(=O)NCc2ccccc2)O3)cc1 (configuration not stated)	37% (inactive)
O=C(N/N=C/c1ccc2c(c1)OCO2)c1sc2cc(Cl)ccc2c1Cl	47.7% (inactive)
CCOC(=O)/C=C/C(=O)Nc1ccc(S(=O)(=O)N(C)c2ccccc2)cc1	12.7% (inactive)
COc1ccc(OC)c(/C=C/c2ccc3cccc(O)c3n2)c1	15.1% (inactive)

SMILES	activity increase (luciferase signal)
O=C(COc1ccc(/C=N/NC(=O)c2cc3ccccc3o2)cc1Cl)Nc1ccccc1	4.64% (inactive)
O=C(O)CCC/C=C\C[C@@H]1[C@@H](/C=C/[C@@H](O)COc2cccc(Cl)c2)[C@H](O)C[C@@H]1O	103% (inactive)
COc1cc2c(cc1OC)C(c1ccccc1)N(C(=O)CCl)CC2 (configuration not stated)	-85.1% (inactive)
CCOc1ccc(C2c3cc(OC)c(OC)cc3CC(=O)N2c2ccc(OC)cc2)cc1 (configuration not stated)	10.7% (inactive)
COc1ccc(CCn2c(=N)c(C(=O)NC3CCCC3)cc3c(=O)n4ccccc4nc32)cc1OC	-3.5% (inactive)
Cn1cnc([N+](=O)[O-])c1Oc1ccc2ccccc2c1	0% (inactive)
COc1ccc(/C=C/C(=O)c2ccc3c4c(cccc24)CC3)cc1OC	-2.39% (inactive)
COc1cc(/C=C2/CCC/C(=C\c3cc(O)c(OC)c(Cl)c3)C2=O)cc(Cl)c1O	46.5% (inactive)
Cc1cc(NC(=O)CSc2nc(C3CC3)nc3sc(C)c(C)c23)no1	-14.6% (inactive)
C=CCn1c(SCC(=O)c2[nH]c(C)c(C(=O)OC)c2C)nc2scc(-c3ccc(OC)c(OC)c3)c2c1=O	-40.3% (inactive)
CCOc1ccc(NC(=O)C(=O)NCCN2CCN(S(=O)(=O)c3ccc(C)cc3)CC2)cc1	61.7% (inactive)
CN(C)CCCN1C(=O)c2cccc3c(Br)ccc(c23)C1=O	3.12% (inactive)
Cc1cccc(N2CCN(C(=O)c3ccncc3)CC2)c1C	56.1% (inactive)
Cc1nn(C(C)(C)C)c(OC(=O)c2ccc3c(c2)OCO3)c1Sc1ccccc1	14.5% (inactive)
c1ccc(-c2cc(NCCN3CCCCC3)c3ccccc3n2)cc1	17.9% (inactive)
c1ccc2cc3c(NCCN4CCOCC4)ccnc3cc2c1	8.28% (inactive)
Cc1cccc2c(N)c3c(nc12)N(C)CC3	12.8% (inactive)
Cc1cc(C)nc(/N=C(\N)Nc2ccc(OCc3ccccc3)cc2)n1	-26.1% (inactive)
CCOC(=O)Nc1c2ccccc2nc2ccccc12	-12.6% (inactive)
Cc1ccc(S(=O)(=O)Cc2ccc(C(=O)N3CCN(c4cccc(C)c4C)CC3)o2)cc1	14.2% (inactive)
COc1cc2c(C(=O)N3CCN(c4cccc(Cl)c4)CC3)cn(C)c(=O)c2cc1OC	44.3% (inactive)
CC(=O)Nc1cccc(-c2ccnc3c2CC(C)(C(=O)NCc2ccco2)O3)c1 (configuration not stated)	14.7% (inactive)
COc1ccc(NC(=O)C2(C)Cc3c(-c4cccc(NC(C)=O)c4)ccnc3O2)cn1 (configuration not stated)	-1.4% (inactive)
CC(=O)Nc1cccc(-c2ccnc3c2CC(C)(C(=O)Nc2cccc(C(C)=O)c2)O3)c1 (configuration not stated)	30.6% (inactive)
CC1(C(=O)NCC2CC2)Cc2c(-c3cccc(C(F)(F)F)c3)ccnc2O1 (configuration not stated)	30.1% (inactive)
COc1ccc(C2=NOC(C(=O)NCc3ccc(F)cc3)C2)cc1OC (configuration not stated)	10.8% (inactive)

SMILES	activity increase (luciferase signal)
COC(=O)CNC(c1ccccc1Cl)c1cc(Br)ccc1NC(=O)CCN1CCOCC1 (configuration not stated)	0.216% (inactive)
Cc1cc(-n2c(C)cc(C(=O)CCl)c2C)no1	-33.1% (inactive)
CCN(CC)S(=O)(=O)c1cc(NC(=O)Cn2ncc(Cl)c(Cl)c2=O)ccc1C	-30.1% (inactive)
O=C(C[C@@H]1C[C@H]2c3cc(NC(=O)c4cccnc4)ccc3O[C@H]2[C@H](CO)O1)NCc1ccc(Oc2ccccc2)cc1	-29.6% (inactive)
COc1ccc(Nc2nc(N)c(C(=O)c3ccc(F)cc3)s2)cc1	26.8% (inactive)
Cn1cnc(Sc2ncnc3nc[nH]c23)c1[N+](=O)[O-]	-7.2% [at 5 µM] (inactive)
O=C(Nc1cccc(-c2nc3ncccc3o2)c1)c1sc2ccccc2c1Cl	11.3% (inactive)
COc1ccc(-c2cc3ccccc3oc2=O)cc1NC(=S)NC(=O)c1ccc2c(c1)OCCO2	-9.68% (inactive)
COc1ccccc1OCC(=O)N/N=C/C=C/c1ccc([N+](=O)[O-])o1	56.1% (inactive)
Oc1cccc(Nc2c3ccccc3nc3ccccc23)c1	-11.7% (inactive)
Oc1ccc(Nc2nc(NCC3CCCO3)c3ccccc3n2)cc1 (configuration not stated)	14.1% (inactive)
COc1ccc(C2Nc3ccc4ccccc4c3-c3c2c(=O)oc2ccccc32)cc1 (configuration not stated)	5.1% (inactive)
COc1cc2c(cc1OC)C(c1cc(Br)ccc1F)N(C(=O)CCl)CC2 (configuration not stated)	-93.9% (inactive)
COc1ccc(S(=O)(=O)Nc2cccc3ccc(O)cc23)cc1	11.4% (inactive)
Oc1cc(Nc2ccccc2)cc2cccnc12	-44% (inactive)
CCOC(=O)C(CC)(CC)C(=O)/C=C/c1cccc(Br)c1	21.6% (inactive)
COc1ccc(N2CCc3c(C)nc4c(OC)cccc4c32)cc1	-17.1% (inactive)
COc1ccc(N2CCc3c(C)nc4c(OC)cc(OC)cc4c32)cc1	-17.5% (inactive)
CCN(CC)CCC(=O)Nc1cccc2c1C(=O)c1ccccc1C2=O	16.2% (inactive)
CCN(CC)CCn1c2ccccc2c2cnc(N)c(C#N)c21	-41.8% (inactive)
O=C(C=Cc1ccc2c(c1)OCO2)C=Cc1ccc2c(c1)OCO2	11.4% (inactive)
CC(=O)C1=C(C)OC(N)=C(C#N)C1c1cc([N+](=O)[O-])ccc1Cl (configuration not stated)	-7.35% (inactive)
CCN1C(=O)c2cccc3c(S(=O)(=O)N4CCC(C)CC4)ccc1c23	19.7% (inactive)
C=CCN(CC=C)C(=O)CN1C(=O)NC(C)(c2ccc3cc(OC)ccc3c2)C1=O (configuration not stated)	-2.95% (inactive)
